# Screens from PubChem.
# An excerpt weighted towards active compounds, which were near 19% of everything screened.
# KB-3-1 cytotox – kills parental KB-3-1 adenocarcinoma cells | KB-3-1 viability, CellTiter-Glo ATP luminescence, 72 h | Potency, µM (highest dose often 46.1 µM), actives largely listed as cytotoxic | 1.4% of 400,000 active | AID 1347075; further: nearly all actives have a fitted effect of over 60% in size
#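 Cytotoxicity in the drug-sensitive parental line KB-3-1 was scored as loss of CellTiter-Glo luminescence following 72 h incubation with compound. Values come from curve fitting of normalized concentration-response data.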
# HT1080-NT tox – kills 2HG-producing HT-1080-NT fibrosarcoma cells | HT-1080-NT fibrosarcoma viability, CellTiter-Glo ATP luminescence, 48 h | Potency, µM (titrated, usually from 46.1 µM), most hits filed as cytotoxic | AID 686970 | 1.6% of 360,000 active;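 further: NT is the 2HG producing partner of a matched IDH1 knockdown line; nearly all actives have a fitted effect of over 55% in size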
#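 Luminescent CellTiter-Glo readout after 48 hours of compound exposure at 37 degrees C defined viability of HT-1080-NT cells. Activity was normalized to DMSO wells and cell-free media wells; concentration-response curves were fitted and assigned curve classes.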
# DT40 TDP1 CPT – growth inhibition of DT40 Tdp1-/-;hTDP1 cells with camptothecin (screen for TDP1 inhibitors). chicken DT40 Tdp1-/-;hTDP1 cells + 20 nM CPT, ATP luminescence, 48 h. Potency, µM (top dose mostly 46.2 µM), usual class: inhibitors. 12% of 420,000 active; further: nearly all actives have a fitted effect of over 55% in size
#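 Chicken DT40 Tdp1-/- cells stably complemented with human TDP1 were seeded at 400 cells/well in medium containing 20 nM camptothecin, exposed to pin-transferred compounds, and grown at 37 °C for at least 48 hr. Viability was read as ATP luminescence.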
# DT40 TDP1 no CPT – qHTS for Inhibitors of human tyrosyl-DNA phosphodiesterase 1 (TDP1): qHTS in cells in absence of CPT; Potency, µM (titrated, usually from 46.2 µM), usual class: inhibitors; DT40 Tdp1-/- hTDP1 cells, no CPT, ATP luminescence, 48 h; 15% of 420,000 active; AID 686978, 2013; further: nearly all actives have a fitted effect of over 55% in size
#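 Luminescent ATP content (CellTiter-Glo) served as the growth readout. Knockout chicken DT40 cells expressing human TDP1 were exposed to compounds without camptothecin for a minimum 48 hr at 37 °C.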
# HT1080 IDH1KD tx – HT-1080 IDH1 knockdown cell toxicity (counter line); HT-1080 IDH1 knockdown viability, ATP luminescence, 48 h; Potency, µM (doses to about 46.1 µM), hits mostly cytotoxic; 2% of 360,000 active; AID 686971
#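 Luminescent ATP read-out (CellTiter-Glo, 10 min at room temperature) after 48 h compound exposure at 37 °C gave viability of IDH1-knockdown HT-1080 cells. Activity was normalised to DMSO and cell-free wells, then fitted as concentration-response curves.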
# KB-V1 MDR tox – KB-V1 MDR subline cytotoxicity | KB-V1 MDR cells viability, CellTiter-Glo, 72 h | Potency, µM (highest dose often 46.1 µM), most hits filed as cytotoxic | 3.4% of 400,000 active | AID 1347076; further: nearly all actives have a fitted effect of over 60% in size
#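 Compound-treated KB-V1 multidrug-resistant cells, 72 h, 37 degrees C; viability by CellTiter-Glo. Fitted qHTS curves give the values.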
# Hits are given with their value; - = inactive; ? = inconclusive; . = no result given. The call rests on the fitted dose curve; in most records, active means well fitted curve in the direction sought with a large enough effect; inconclusive means small, poorly fitted or top-dose-only effect, or another doubt; inactive means no such curve, though single readings can be large; an effect the other way counts as inactive or inconclusive.
SMILES,KB-3-1 cytotox,HT1080-NT tox,DT40 TDP1 CPT,DT40 TDP1 no CPT,HT1080 IDH1KD tx,KB-V1 MDR tox
Cc1ccc(-n2ncc3c(NCc4cccnc4)ncnc32)c(C)c1,?,-,16µM,5.2µM,-,?
Cc1ccc(S(=O)(=O)N2CCN(C(=O)c3ccccc3)CC2)c(C)c1NS(C)(=O)=O,-,-,?,-,-,-
C=CCn1c(CCNC(=O)c2ccc(Cl)c(Cl)c2)nnc1SCCOc1ccc(OC)cc1,-,?,?,25.9µM,?,5.17µM
O=C(O)C1=C[C@H](c2csc3ccccc23)C[C@H](OCc2ccc(CO)cc2)O1,-,-,-,-,-,-
O=C(N/N=C/c1cc2c(cc1Br)OCO2)c1cccnc1,-,-,-,?,-,?
CCOc1ccc(NC(=O)c2cc(Cl)nc3ccccc23)cc1,?,?,?,14.6µM,?,?
Cc1cc(-c2ccc(NS(=O)(=O)c3ccccc3)c(C)c2)ccc1NS(=O)(=O)c1ccccc1,?,-,13µM,12µM,-,-
CC(C)CC(COCc1ccc([N+](=O)[O-])cc1)N1CCN(C(=O)c2ccc(C(F)(F)F)cc2)CCC1=O (configuration not stated),?,-,18.4µM,?,-,-
Cc1cc(C(=O)Nc2ccc(S(=O)(=O)Nc3nccs3)cc2)c(C)o1,-,-,-,-,-,-
COc1ccc(-c2cc3nc(NCc4ccc(NC(C)=O)cc4)n(C)c(=O)c3s2)cc1OC,-,-,-,-,-,-
CCc1ccc(NC(=O)CSc2nnc(CNC(=O)c3cccs3)o2)cc1,-,-,-,-,-,?
Cc1c(CCNC(=O)c2ccco2)sc2nc(-c3ccc(F)cc3)nn12,.,.,21µM,23µM,.,.
O=C(NCCN1C(=O)S/C(=C\c2ccccc2F)C1=O)C1=COCCO1,?,?,?,2.9µM,12µM,9.2µM
COc1cc(NC(=O)c2ccc(OC)c([N+](=O)[O-])c2)ccc1NC(=O)c1cccs1,-,-,-,-,-,-
COc1ccc(-c2c(-c3cc(OC)cc(OC)c3)n(C)c3ccc(-c4ccc(SC)cc4)cc23)cc1,-,-,-,-,-,?
CC(C)(C)OC(=O)N1CCc2nc(N3CCN(c4ncccn4)CC3)ncc2C1,-,.,-,-,.,-
CCCCN(CC)C(=O)CCNS(=O)(=O)c1ccc2c(c1)c(=O)n(C)c(=O)n2C,-,.,-,-,.,-
CCc1ccc(C(=O)COC(=O)C(Cc2c[nH]c3ccccc23)NC(=O)c2ccc(CC)cc2)cc1 (configuration not stated),-,.,?,?,.,-
Cc1ccc2nc(/C(C#N)=C\c3ccc(Oc4ccc(C(F)(F)F)cc4[N+](=O)[O-])cc3)[nH]c2c1,?,?,?,10.3µM,?,?
Cc1cccc(NC(=O)c2nc[nH]c2C(=O)Nc2cccc(C)c2)c1,-,-,?,10µM,?,-
CCOc1cc(/C=N/NC(=O)CNc2ccc(C)cc2)ccc1OC(=O)c1ccccc1,-,-,29µM,?,-,-
Cc1ccc(NC(=O)C(OC(=O)c2ccc(C=O)cc2)c2ccccc2)cc1Cl (configuration not stated),-,?,?,?,23µM,-
COc1cc(NC(=O)CN2CCN(CC(=O)Nc3ccccc3OC)CC2)cc(OC)c1,-,-,16µM,?,-,-
CS(=O)(=O)N1CCc2cc(-c3csc(NC(=O)Cc4cccs4)n3)ccc21,-,10µM,13µM,8.2µM,?,-
Cc1ccc(C2Oc3ccccc3C3=C2C(c2cccs2)n2ncnc2N3)cc1 (configuration not stated),9.2µM,20.6µM,?,?,?,-
SMILES,KB-3-1 cytotox,HT1080-NT tox,DT40 TDP1 CPT,DT40 TDP1 no CPT,HT1080 IDH1KD tx,KB-V1 MDR tox
COc1ccccc1NC(=O)Cc1nnc(SCC(=O)NC2=NCCS2)n1C,-,-,-,-,-,-
CN(Cc1cccs1)C(=O)Cn1cnc2ccccc2c1=O,-,-,-,-,-,-
CCC(=O)Nc1cccc(NC(=S)NC(=O)c2ccc(C)cc2)c1,-,-,?,?,-,?
CC(C)c1ccc(-n2c(-c3ccccc3)c[n+]3c2CCc2ccccc2-3)cc1,2.6µM,8.2µM,0.0073µM,0.033µM,7.3µM,-
O=S(=O)(NCC1CN(S(=O)(=O)c2c(F)cccc2F)C1)c1ccc2c(c1)OCCO2,-,.,.,.,.,-
COc1ccc(CN(C(C)=O)c2cccc(C)c2C)cc1,?,16µM,?,?,?,?
CN(C(=O)c1cccc(NC(=O)Cc2ccc([N+](=O)[O-])cc2)c1)C1CCCC1,?,-,23.1µM,25.9µM,-,-
CC(=O)OCC(=O)[C@@]12OC(C)(C)OC1CC1C3CC(F)C4=CC(=O)C=C[C@@]4(C)[C@@]3(F)C(O)C[C@]12C (some centres not stated),.,.,-,-,.,.
CCOC(=O)C1CCCN(C(=O)c2cc(-c3ccccc3)nc3ccccc23)C1 (configuration not stated),-,-,-,-,-,-
CCOC(=O)c1c(C)nc2sc3c(c2c1-c1ccc(OC)cc1)NC(c1ccc(OC)cc1)NC3=O (configuration not stated),-,-,?,13µM,-,-
COc1ccc(/C=N/NC(=O)NC23CC4CC(CC(C4)C2)C3)c(OC)c1,-,?,?,23.1µM,?,-
Cc1cccc(N(C)S(=O)(=O)c2ccc(-c3cc(C)no3)s2)c1,?,?,0.82µM,0.65µM,0.58µM,?
O=[N+]([O-])c1cccc(CSc2nc3ccccc3[nH]2)c1,-,-,?,?,-,?
C=CCNC(=O)c1c(N)n(-c2ccc3c(c2)OCO3)c2nc3ccccc3nc12,-,-,12µM,13µM,-,-
CCOC(=O)c1cc(S(=O)(=O)Nc2cccc(OC)c2)cn1C,-,-,21µM,?,-,-
COc1cc(Cl)c(C)cc1NC(=O)CCCN1C(=O)C(c2ccccc2)Oc2cccnc21 (configuration not stated),-,.,26µM,21µM,.,-
COCCCNC(=O)Cn1ccc(N)nc1=O,-,-,-,-,-,-
Cc1ccc(COCC(CC(C)C)N2CCN(C(=O)c3cccc(C(F)(F)F)c3)CCC2=O)cc1 (configuration not stated),-,-,?,?,-,-
